Laboratory results reported in PubChem BioAssay (NCATS).
Records with an inconclusive call do not appear. Calls of active or inactive are those of the source. Unless noted, calls follow the shape of the dose curve; as a rule, active = well fitted curve in the direction sought with a large enough effect; inconclusive = small, poorly fitted or top-dose-only effect, or another doubt; inactive = no such curve, though single readings can be large; an effect the other way counts as inactive or inconclusive.

How the values were obtained:
[1] = system: HIV-1 nucleocapsid protein NCp7 (binding to TG oligonucleotide); assay: HIV Nucleocapsid (AID 346; call rule not given here;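 also: potency is read from the fitted curve at half-maximal effect; potency is for inhibitors that block NC binding and lower polarization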); conditions: HIV-1 NC / fluorescein-TGTGTGTG probe, fluorescence polarization
Method in brief: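 Fluorescence polarization readout: labelled TG4xF oligo (10 nM) with 100 nM nucleocapsid protein, high-salt (250mM NaCl) Hepes pH 7.5 buffer containing zinc and fresh reducing agents. Compounds added by pin tool; incubation 1 hr, room temperature.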

[2] = target: Lysosomal acid glucosylceramidase (Homo sapiens) (UniProt P04062); assay: Glucocerebrosidase-p2 (AID 348; in the data active = potency below about 10 µM; also: potency is read from the fitted curve at half-maximal effect); conditions: purified GBA, blue fluorogenic substrate, 40 min
Lysosomal acid glucosylceramidase (Homo sapiens), sequence (P04062 whole entry, looked up): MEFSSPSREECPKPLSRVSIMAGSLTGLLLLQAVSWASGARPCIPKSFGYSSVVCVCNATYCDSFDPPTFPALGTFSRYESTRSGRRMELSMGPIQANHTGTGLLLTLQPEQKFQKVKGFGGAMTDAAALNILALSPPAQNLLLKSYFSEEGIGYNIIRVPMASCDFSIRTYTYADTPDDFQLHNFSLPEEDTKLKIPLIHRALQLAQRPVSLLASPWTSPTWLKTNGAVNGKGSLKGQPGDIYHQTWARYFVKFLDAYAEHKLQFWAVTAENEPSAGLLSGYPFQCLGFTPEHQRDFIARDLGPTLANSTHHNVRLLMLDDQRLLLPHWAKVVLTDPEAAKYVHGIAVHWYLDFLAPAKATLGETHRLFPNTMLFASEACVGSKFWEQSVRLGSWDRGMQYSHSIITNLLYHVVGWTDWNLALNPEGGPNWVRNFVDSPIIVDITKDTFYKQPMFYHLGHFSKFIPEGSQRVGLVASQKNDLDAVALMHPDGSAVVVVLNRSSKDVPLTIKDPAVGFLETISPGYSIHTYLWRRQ
Method in brief: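 Compounds titrated from 0.6 nM upwards against 0.2 nM enzyme in pH 5.9 citric acid/KH2PO4, taurocholate, tween-20; blue fluorogenic substrate 80 uM, 40 min room temperature, stopped and read Ex 365/Em 440 for AC50.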

[3] = AP1 Signaling Pathway (AID 357; active = well fitted curve in either direction with a large enough effect, not every such curve was filed as active;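 also: ME-180 reporter cells stimulated with EGF at its EC50 level; % is scaled to controls: 0 for no effect and ±100 for the full control effect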)
Method in brief: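 A ratiometric CCF4 readout (405 nm excitation; 460 and 530 nm emission) quantified AP-1-driven beta-lactamase in ME-180 cells after 5 h with compound and EC50 EGF; AC50 values were derived for activators and inhibitors.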

[4] = target: Cytochrome P450 1A2 (Homo sapiens) (UniProt P05177); assay: p450-cyp1a2 (AID 410; calls by dose curve; also: potency is read from the fitted curve at half-maximal effect;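 as to activity change, negative = inhibition: -100% = full effect of reference inhibitor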)
Cytochrome P450 1A2 (Homo sapiens), sequence (P05177 whole entry, looked up): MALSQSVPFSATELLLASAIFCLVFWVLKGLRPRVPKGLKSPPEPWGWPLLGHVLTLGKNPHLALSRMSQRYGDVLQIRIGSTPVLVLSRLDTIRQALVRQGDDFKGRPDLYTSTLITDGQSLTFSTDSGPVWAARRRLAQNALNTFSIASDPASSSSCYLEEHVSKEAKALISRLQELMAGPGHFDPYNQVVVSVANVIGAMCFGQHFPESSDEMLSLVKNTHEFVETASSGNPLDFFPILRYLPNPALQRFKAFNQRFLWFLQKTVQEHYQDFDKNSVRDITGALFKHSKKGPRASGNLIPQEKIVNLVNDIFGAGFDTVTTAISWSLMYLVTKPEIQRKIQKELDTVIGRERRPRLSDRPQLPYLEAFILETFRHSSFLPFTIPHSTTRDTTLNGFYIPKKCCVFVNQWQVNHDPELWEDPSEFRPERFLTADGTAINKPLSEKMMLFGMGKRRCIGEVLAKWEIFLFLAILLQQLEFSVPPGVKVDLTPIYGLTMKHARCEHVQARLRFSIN
Method in brief: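 Luminescent readout of luciferin formed from Luciferin-ME by human CYP1A2; data normalized against complete inhibition by 57 uM furafylline. Enzyme 20nM, substrate 100uM at Km, 100mM KPO4 buffer, 60 min reaction at room temperature.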

[5] = NFAT Signaling Pathway (AID 444; active = well fitted curve in either direction with a large enough effect, not every such curve was filed as active;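 also: carbachol stimulus at about its EC50 of 1 µM final; % is scaled to controls: 0 for no effect and ±100 for the full control effect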); conditions: Jurkat NFAT-bla M1, carbachol, beta-lactamase ratio, 5 h; at 7.69 µM (top of the series)
Method in brief: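 Jurkat cells with NFAT-driven β-lactamase reporter and co-expressed M1 receptor, stimulated with carbachol (final 1 uM, ~EC50), compound titration, 5 h at 37 °C. CCF4 loaded 1 h at RT; 460/530 nm ratio gave %activity and AC50.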

[6] = target: Glucocorticoid receptor (Homo sapiens) (UniProt P04150); assay: GR-EFC Redistribution (AID 451; calls by dose curve; also: potency is read from the fitted curve at half-maximal effect); conditions: CHO-K1 GR-EFC translocation, beta-gal luminescence, 2 h
Glucocorticoid receptor (Homo sapiens), sequence (P04150 whole entry, looked up, the tested form may be a part): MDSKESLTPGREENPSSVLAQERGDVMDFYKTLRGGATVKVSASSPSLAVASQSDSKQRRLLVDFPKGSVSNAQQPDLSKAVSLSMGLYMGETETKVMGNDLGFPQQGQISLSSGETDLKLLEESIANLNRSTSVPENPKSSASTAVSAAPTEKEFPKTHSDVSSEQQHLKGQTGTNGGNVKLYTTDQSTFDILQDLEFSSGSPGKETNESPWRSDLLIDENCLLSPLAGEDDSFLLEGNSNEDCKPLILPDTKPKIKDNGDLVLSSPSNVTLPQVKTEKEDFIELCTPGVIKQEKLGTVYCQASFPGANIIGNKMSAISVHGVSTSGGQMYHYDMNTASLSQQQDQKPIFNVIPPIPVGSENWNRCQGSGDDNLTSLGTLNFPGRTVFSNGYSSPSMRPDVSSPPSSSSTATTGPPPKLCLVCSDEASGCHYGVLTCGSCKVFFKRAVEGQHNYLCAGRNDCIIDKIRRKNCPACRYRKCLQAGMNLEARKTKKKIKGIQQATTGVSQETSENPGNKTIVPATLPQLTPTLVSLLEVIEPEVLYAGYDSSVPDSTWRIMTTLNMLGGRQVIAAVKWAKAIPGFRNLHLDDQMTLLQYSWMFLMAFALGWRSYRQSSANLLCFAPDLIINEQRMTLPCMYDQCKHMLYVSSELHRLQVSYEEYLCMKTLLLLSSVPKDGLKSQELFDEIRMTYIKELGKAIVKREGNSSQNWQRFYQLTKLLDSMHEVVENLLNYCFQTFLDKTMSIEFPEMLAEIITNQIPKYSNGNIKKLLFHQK
Method in brief: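 CHO-K1 cells expressing nuclear EA and GR-ED fragments of b-gal; compounds titrated up to 46 uM final, 2 h at 37 C. GR nuclear translocation read as complemented b-gal luminescence after 1 h RT detection.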

[7] = target: Mitogen-activated protein kinase 10 (Mus musculus) (UniProt Q61831); assay: JNK3 AlphaScreen Assay (AID 530; active = well fitted curve in either direction with a large enough effect, not every such curve was filed as active;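 also: kinase came from lysate of stimulated human HepG2 cells; signal reports phosphorylation of biotinylated GST-cJun 1-79 at Ser73 with 10 µM ATP; % is scaled to controls: 0 for no effect and ±100 for the full control effect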)
Method in brief: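 Pre-activated (IL-1β/TNFα) JNK3 in HepG2 lysates phosphorylates biotin-GST-cJun(1-79), 10 uM ATP; anti-phospho-cJun(Ser73) AlphaScreen read at room temperature, pH 7.6 Tris buffer. Compounds pre-incubated 15 min as titrations.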

[8] = target: 3',5'-cyclic-AMP phosphodiesterase 4B (Homo sapiens) (UniProt Q07343); assay: qHTS Assay for Inhibitors of PDE-IV (AID 607; active = well fitted activation curve with a large enough effect in the main read-out, with a control signal flat, not every such curve was filed as active; also: % of control where 0% means no effect)
3',5'-cyclic-AMP phosphodiesterase 4B (Homo sapiens), sequence (Q07343 whole entry, looked up): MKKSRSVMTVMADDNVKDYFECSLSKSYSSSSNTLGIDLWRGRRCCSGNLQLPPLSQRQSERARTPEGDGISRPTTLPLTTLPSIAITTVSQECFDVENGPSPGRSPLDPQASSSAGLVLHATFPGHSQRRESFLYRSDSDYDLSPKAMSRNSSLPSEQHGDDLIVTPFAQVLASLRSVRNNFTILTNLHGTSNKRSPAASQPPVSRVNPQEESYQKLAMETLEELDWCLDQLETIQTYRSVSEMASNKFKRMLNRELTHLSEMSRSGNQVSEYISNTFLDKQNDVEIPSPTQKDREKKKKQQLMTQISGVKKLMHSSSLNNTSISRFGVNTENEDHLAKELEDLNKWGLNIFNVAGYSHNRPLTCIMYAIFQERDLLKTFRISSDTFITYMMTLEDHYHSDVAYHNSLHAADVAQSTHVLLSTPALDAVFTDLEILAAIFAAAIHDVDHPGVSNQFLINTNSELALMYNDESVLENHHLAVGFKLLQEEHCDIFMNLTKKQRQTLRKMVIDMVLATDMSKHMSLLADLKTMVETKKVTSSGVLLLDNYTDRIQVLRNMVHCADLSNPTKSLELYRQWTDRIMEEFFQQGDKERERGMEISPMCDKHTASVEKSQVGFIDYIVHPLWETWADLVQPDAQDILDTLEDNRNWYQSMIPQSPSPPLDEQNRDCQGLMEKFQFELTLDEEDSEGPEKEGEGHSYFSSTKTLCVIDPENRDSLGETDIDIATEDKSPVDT
Method in brief: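 Cell-based read-out of cAMP via a modified cyclic nucleotide-gated channel and membrane potential dye (535/590 nm) in HEK293 cells expressing PDE4 endogenously. Compounds tested up to 22.9 uM final; 100 uM RO 20-1724 reference.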

[9] = target: Cytochrome P450 3A4 (Homo sapiens) (UniProt P08684); assay: qHTS Assay for Activators of Cytochrome P450 3A4 (AID 885); also: nearly all actives have a fitted effect of over 65% in size; also: potency is read from the fitted curve at half-maximal effect
Cytochrome P450 3A4 (Homo sapiens), sequence (P08684 whole entry, looked up): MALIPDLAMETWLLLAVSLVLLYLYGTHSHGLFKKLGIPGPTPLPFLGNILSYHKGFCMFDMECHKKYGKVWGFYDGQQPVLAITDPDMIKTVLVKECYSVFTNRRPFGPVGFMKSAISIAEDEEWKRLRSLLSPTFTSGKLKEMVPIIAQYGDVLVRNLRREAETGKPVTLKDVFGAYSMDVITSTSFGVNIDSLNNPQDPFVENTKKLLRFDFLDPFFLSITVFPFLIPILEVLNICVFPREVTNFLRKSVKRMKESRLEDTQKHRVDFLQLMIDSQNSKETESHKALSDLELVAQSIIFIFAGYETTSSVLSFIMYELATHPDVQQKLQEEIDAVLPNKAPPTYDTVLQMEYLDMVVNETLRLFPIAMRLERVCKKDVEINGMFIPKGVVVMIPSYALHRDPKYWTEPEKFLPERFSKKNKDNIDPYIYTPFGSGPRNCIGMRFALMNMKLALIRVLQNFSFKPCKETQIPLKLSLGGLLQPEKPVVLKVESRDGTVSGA
Method in brief: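 Signal was normalized against complete inhibition by 57 uM ketoconazole. The reaction used 20nM CYP3A4 with 25uM Luciferin-PPXE, 10-min compound preincubation and a 60-min NADPH-supported step at RT.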

[10] = target: Cytochrome P450 2D6 (Homo sapiens) (UniProt P10635); assay: qHTS Assay for Inhibitors and Substrates of Cytochrome P450 2D6 (AID 891); also: potency is read from the fitted curve at half-maximal effect; nearly all actives have a fitted effect of over 60% in size
Cytochrome P450 2D6 (Homo sapiens), sequence (P10635 whole entry, looked up): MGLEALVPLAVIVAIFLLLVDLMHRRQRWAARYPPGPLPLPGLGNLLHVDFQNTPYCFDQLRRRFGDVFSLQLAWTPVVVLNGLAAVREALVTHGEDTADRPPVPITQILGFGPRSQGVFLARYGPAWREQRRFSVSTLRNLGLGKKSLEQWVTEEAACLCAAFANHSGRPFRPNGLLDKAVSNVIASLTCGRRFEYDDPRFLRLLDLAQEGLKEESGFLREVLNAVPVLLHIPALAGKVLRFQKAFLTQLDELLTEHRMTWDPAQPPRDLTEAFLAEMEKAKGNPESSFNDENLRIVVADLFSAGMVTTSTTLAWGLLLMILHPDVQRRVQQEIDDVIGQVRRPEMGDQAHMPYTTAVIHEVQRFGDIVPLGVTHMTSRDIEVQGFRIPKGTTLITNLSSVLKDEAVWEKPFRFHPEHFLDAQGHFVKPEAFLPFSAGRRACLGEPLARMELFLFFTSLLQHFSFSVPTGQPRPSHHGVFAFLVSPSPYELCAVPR
Method in brief: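 Human CYP2D6 (5 nM) with 30 uM Luciferin-ME EGE (at Km) in 100 mM KPO4, compound preincubated 10 min, then NADPH regeneration system for 60 min at room temperature. Luciferin read by luminescence; normalized to 1.43 uM quinidine.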

[11] = Primary qHTS for small molecule stabilizers of the endoplasmic reticulum resident proteome: Secreted ER Calcium Modulated Protein (SERCaMP) assay (AID 1508630); also: % is scaled to controls: 0 for no effect and ±100 for the full control effect
Method in brief: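 GLuc-SERCaMP-expressing SH-SY5Y cells, pretreated 16 h with compound, are challenged with thapsigargin to empty ER calcium stores; after 4 h, coelenterazine is added directly to the medium and luminescence is imaged.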

[12] = target: Cytochrome P450 3A4 (Homo sapiens) (UniProt P08684); assay: qHTS Assay for Inhibitors and Substrates of Cytochrome P450 3A4 (AID 884); also: nearly all actives have a fitted effect of over 50% in size; also: potency is read from the fitted curve at half-maximal effect
Method in brief: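 20 nM human CYP3A4 with 25 uM Luciferin-PPXE (at KM) in 200 mM KPO4, preincubated 10 min with compound; NADPH regeneration started a 60 min RT reaction. Luciferin detected by luminescence, normalized to 57 uM ketoconazole as full inhibition.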

[13] = Confirmation and Secondary Assay for Modulators of Hemoglobin Beta Chain Splicing at IVS2 654 locus (AID 910);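 also: HeLa cells stably carrying EGFP split by mutant beta-globin IVS2-654 intron; % of control where 0% means no effect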
Method in brief: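 HeLa cells stably expressing EGFP interrupted by β-globin IVS2-654 intron, seeded overnight in Opti-MEM/2% FCS, then treated 2 days at 37 °C. Restored splicing read as total peak GFP intensity per well by laser scanning cytometry (488 nm excitation, 500–520 nm emission); 500 nM antisense PNA as control.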

[14] = Confirmation and Secondary Assay for Modulators of Hemoglobin Beta Chain Splicing at IVS2 705 locus (AID 930);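 also: HeLa cells stably expressing the EGFP-705 splicing reporter; GFP fluorescence per well restored by corrected splicing of the IVS2-705 intron in EGFP; % of control where 0% means no effect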
Method in brief: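 Splice-correction reporter: EGFP cDNA split by beta-globin intron 2 bearing the 705 mutation, stably in HeLa. Compound incubation 2 days, 37C; fluorescent objects 5-250 µm summed per well.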

[15] = qHTS Assay for Lipid Storage Modulators (AID 1519; calls by dose curve); conditions: Drosophila S3 cells, BODIPY lipid droplet/cell ratio, laser cytometry, cells loaded with oleic acid; for activity change, negative = inhibition: at 57.5 µM (top of the series)
Method in brief: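 Cells seeded at 5,000 per well were treated with compounds over a concentration series and loaded with oleic acid (400 uM, as added). Lipid droplet fluorescence (488 nm excitation, 500-530 nm channel) was read by laser-scanning cytometry and normalized to 20 uM Triacsin C.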

[16] = target: Ubiquitin carboxyl-terminal hydrolase 1 (Homo sapiens) (UniProt O94782); assay: Inhibitors of USP1/UAF1: Pilot qHTS (AID 504865); also: nearly all actives have a fitted effect of over 35% in size; also: potency is read from the fitted curve at half-maximal effect
Ubiquitin carboxyl-terminal hydrolase 1 (Homo sapiens), sequence (O94782 whole entry, looked up): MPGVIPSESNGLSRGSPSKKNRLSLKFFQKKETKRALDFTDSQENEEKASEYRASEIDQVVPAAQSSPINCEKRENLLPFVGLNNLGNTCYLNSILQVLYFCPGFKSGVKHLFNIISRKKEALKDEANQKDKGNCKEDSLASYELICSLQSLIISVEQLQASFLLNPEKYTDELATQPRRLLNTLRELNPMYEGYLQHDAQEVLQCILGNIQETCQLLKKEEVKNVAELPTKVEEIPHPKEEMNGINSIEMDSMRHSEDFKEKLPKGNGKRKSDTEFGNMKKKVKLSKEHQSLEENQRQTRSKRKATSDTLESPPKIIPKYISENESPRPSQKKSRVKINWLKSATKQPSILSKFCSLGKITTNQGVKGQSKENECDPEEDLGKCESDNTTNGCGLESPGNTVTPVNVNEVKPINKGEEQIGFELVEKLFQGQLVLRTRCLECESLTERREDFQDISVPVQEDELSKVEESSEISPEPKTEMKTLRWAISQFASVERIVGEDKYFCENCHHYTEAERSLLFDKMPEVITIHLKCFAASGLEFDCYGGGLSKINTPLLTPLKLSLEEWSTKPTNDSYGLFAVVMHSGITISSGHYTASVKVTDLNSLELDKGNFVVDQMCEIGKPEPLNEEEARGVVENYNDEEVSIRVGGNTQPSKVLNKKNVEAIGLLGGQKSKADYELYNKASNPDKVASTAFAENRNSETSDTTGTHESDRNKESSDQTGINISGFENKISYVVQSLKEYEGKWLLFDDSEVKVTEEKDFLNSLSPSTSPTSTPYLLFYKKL
Method in brief: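 1nM USP1/UAF1 + cpd, 15 min RT; start w/ Ub-Rho 150nM final; kinetic FL 480/540 nm, 6 reads q60 s. Buffer 50mM HEPES pH 7.8, 0.5mM EDTA, 1mM TCEP, 0.01% Tween-20, 0.1 mg/ml BSA.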

[17] = Stat Signaling Pathway (AID 446; active = well fitted curve in either direction with a large enough effect, not every such curve was filed as active)
Method in brief: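 Reporter line: ME-180 cervical carcinoma, SIE-beta-lactamase. Treatment: compound with 40 pM IL-6, 5 hrs, 37 C, in low-serum OPTI-MEM with 10 mM HEPES pH 7.3. Detection: 460/530 nm fluorescence.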

[18] = target: Glucocorticoid receptor (Homo sapiens) (UniProt P04150); assay: GR-GFP Redistribution (AID 450;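 active = compounds whose dose series gives a full or clear partial fitted curve of increased nuclear translocation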; also: potency is read from the fitted curve at half-maximal effect); conditions: U2OS GR-GFP nuclear translocation, laser cytometry, 2 h
[19] = measured here: cell count channel max response
[20] = measured here: lipid channel max response

COc1ccc(NC(=O)N2CC[C@@]3(CCCN(C(=O)Oc4ccccc4)C3)C2)cc1
Potency [1]: > 20 µM (inactive)
Potency [2]: > 11.4 µM (inactive)
outcome [3]: inactive
Potency [4]: inactive
activity change, negative = inhibition [5]: 4.32% (inactive)
Potency [6]: > 46 µM (inactive)
outcome [7]: inactive
Potency [8]: inactive
Potency [9]: inactive
Potency [10]: 6.31 µM (active)
outcome [11]: inactive

COc1cc2occc2c2oc(=O)ccc12
Potency [12]: 12.6 µM (active)
Potency [9]: inactive
Potency [13]: inactive
Potency [14]: inactive
outcome [11]: inactive

CCCN1CCc2cccc3c2C1Cc1ccc(O)c(O)c1-3 (centres undefined)
activity change, negative = inhibition [15]: 1.73% (inactive)
max response [15, 19]: -26.8%
max response [15, 20]: -25.9%

C=C(C)C1Cc2c(ccc3c(=O)c4c(oc23)COc2cc(OC)c(OC)cc2-4)O1 (centres undefined)
Potency [12]: inactive
Potency [13]: inactive
Potency [14]: inactive
Potency [16]: inactive
outcome [11]: inactive

O=C(Nc1ccccc1)N1CCC2(CC1)CCN(C(=O)Oc1ccccc1)CC2
Potency [1]: > 20 µM (inactive)
Potency [2]: > 11.4 µM (inactive)
outcome [3]: inactive
Potency [4]: inactive
activity change, negative = inhibition [5]: 5.23% (inactive)
Potency [6]: > 46 µM (inactive)
outcome [7]: inactive
Potency [8]: inactive
Potency [12]: inactive
Potency [9]: 10 µM (active)
outcome [11]: inactive

CNC(=O)O/N=C/C(C)(C)SC
outcome [7]: inactive
Potency [12]: inactive
Potency [13]: inactive
activity change, negative = inhibition [15]: 7.39% (inactive)
max response [15, 19]: 14.3%
max response [15, 20]: 23.9%
Potency [16]: inactive

NC(N)=N/N=C\c1c(Cl)cccc1Cl
activity change, negative = inhibition [15]: 6.25% (inactive)
max response [15, 19]: 12.3%
max response [15, 20]: 22.6%

CC(=O)OC1CC2C(C)(C)C(=O)C=C[C@]2(C)C2CC[C@]3(C)C(=CC(=O)OC3c3ccoc3)[C@]12C (some centres undefined)
Potency [12]: 15.8 µM (active)
Potency [13]: inactive
Potency [14]: inactive
activity change, negative = inhibition [15]: -3.77% (inactive)
max response [15, 19]: 5.48%
max response [15, 20]: 6.78%

O=C1C=CC(=O)c2c(O)cccc21
Potency [9]: inactive
Potency [13]: inactive
activity change, negative = inhibition [15]: 10.3% (inactive)
max response [15, 19]: -12.3%
max response [15, 20]: -1.73%
Potency [16]: 8.91 µM (active)

CN1C[C@H](C(=O)N[C@@]2(C)O[C@@]3(O)C4CCCN4C(=O)C(Cc4ccccc4)N3C2=O)C[C@H]2c3cccc4[nH]cc(c34)C[C@H]21 (some centres undefined)
activity change, negative = inhibition [15]: 12.3% (inactive)
max response [15, 19]: 8.55%
max response [15, 20]: 25.1%

CN1CCN(c2ncc3ncc(=O)n(C)c3n2)CC1
Potency [1]: > 20 µM (inactive)
Potency [2]: > 11.4 µM (inactive)
outcome [3]: inactive
Potency [4]: 12.6 µM (active)
activity change, negative = inhibition [5]: 11.5% (inactive)
outcome [17]: inactive
Potency [18]: > 9.22 µM (inactive)
Potency [6]: > 46 µM (inactive)
outcome [7]: inactive
Potency [8]: inactive
activity change, negative = inhibition [15]: 3.09% (inactive)
max response [15, 19]: -0.0774%
max response [15, 20]: 1.21%
Potency [16]: inactive

CC(C)[C@@]1(NC(=O)[C@@H]2C[C@@H]3c4cccc5[nH]cc(c45)C[C@H]3N(C)C2)O[C@@]2(O)C3CCCN3C(=O)[C@H](Cc3ccccc3)N2C1=O (some centres undefined)
activity change, negative = inhibition [15]: -0.282% (inactive)
max response [15, 19]: -13.2%
max response [15, 20]: -14.4%

COc1cc2c(cc1O)CC1c3c(cc(O)c(OC)c3-2)CCN1C (centres undefined)
Potency [12]: 25.1 µM (active)
Potency [9]: inactive
Potency [13]: inactive
Potency [14]: inactive
activity change, negative = inhibition [15]: 9.81% (inactive)
max response [15, 19]: 24.1%
max response [15, 20]: 38.2%
